# Data reported in PubChem BioAssay (NCATS).
# Records with an inconclusive call do not appear. The source made the active and inactive calls. The call rests on the fitted dose curve; in most records, active means well fitted cell-killing curve with a large enough effect; inconclusive means small, poorly fitted or top-dose-only effect; inactive means flat fitted curve, though single readings scatter.
# Assay: Cell Viability - LYMP2-024 (AID 988);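 further: plate controls were DMSO only for no effect and 92 µM tetraoctylammonium bromide for full effect; nearly all actives have a fitted effect of over 60% in size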
# Details: LYMP2-024 lymphoblastoid cell viability; series mostly up to 92.2 µM; activity change, negative = cytotoxicity: at the top concentration
# Description: NIH Chemical Genomics Center [NCGC]
# NIH Molecular Libraries Screening Centers Network [MLSCN]
# National Institutes of Environmental Health Sciences [NIEHS]
# National Toxicology Program [NTP]
# We have developed a 1536-well cell-based assay for quantitative high throughput screening (qHTS) against a number of cell lines to determine in vitro cytotoxicity of small molecules. This particular assay uses a human lymphoblastoid cell line (LYMP2-024) purchased from Coriell Institute for Medical Research.
# NCGC Assay Protocol Summary:
# The CellTiter-Glo luminescent cell viability assay (Promega) is a homogeneous method to measure the number of viable cells in culture. The end point readout of this assay is based on quantitation of intracellular ATP, an indicator of metabolic activity, using the luciferase reaction. Luciferase catalyzes the oxidation of beetle Luciferin to oxyluciferin and light in the presence of ATP. The luminescent signal is proportional to amount of ATP present.
# Using the CellTiter-Glo luminescent cell viability assay, the amount of cellular ATP was measured in the lymphoblastoid cell line with complete culture medium following compound treatment for 24 hours. The assay was performed in opaque white Kalypsys 1536-well plates. In the screen, tetraoctylammonium bromide was used as positive control. Library compounds were measured for their ability to cause acute toxicity in the cell line, as reflected by a decrease in intracellular ATP levels, in a concentration-dependent manner. […] AC50 values were determined from concentration-response data modeled with the standard Hill equation.
# qHTS protocol for CellTiter Glo lymphoblastoid cellular assay
# [Step] [Parameter] [Value] [Description]
# 1. Reagent; 5 uL; 2500 lymphoblastoid cells/well
# 2. Time; 5 hr; 37 C incubation
# 4. Controls; 23 nL; Tetraoctylammonium bromide 6.4pM to 92 uM
# 5. Time; 24 hr; 37 C incubation
# 6. Reagent; 5 uL; CellTiter Glo reagent
# 7. Time; 30 min; Room Temperature
# 8. Detection; Luminescence; Viewlux plate reader
# Keywords: cell viability, cytotoxicity, lymphoblastoid cell line, luminescence, NTPHTS, NTPHTS_NCGC, NIEHS, DSSTox, MLSMR, MLSCN, NIH Roadmap, qHTS, NCGC
SMILES,"activity change, negative = cytotoxicity",outcome
Cc1ccc(-c2cc(C(F)(F)F)nn2-c2ccc(S(N)(=O)=O)cc2)cc1,-14% (inactive),–
Nc1c2c(nc3ccccc13)CCCC2,-22.2% (inactive),–
Clc1ccc(C(c2ccccc2Cl)C(Cl)Cl)cc1 (stereo not drawn),-12.5% (inactive),–
N[C@@H](Cc1c[nH]c2ccc(O)cc12)C(=O)O,-28.6% (inactive),–
Cc1cn([C@H]2C=C[C@@H](CO)O2)c(=O)[nH]c1=O,–,inactive
O=c1c(-c2ccc(O)cc2)coc2cc(O)cc(O)c12,-25.2% (inactive),–
CC(C)NCC(O)c1ccc(O)c(O)c1 (stereo not drawn),-12.3% (inactive),–
NS(=O)(=O)c1cc2c(cc1Cl)NCNS2(=O)=O,3.79% (inactive),–
Cn1c(=O)c2c(ncn2C)n(C)c1=O,0.207% (inactive),–
Nc1ccn([C@H]2CC[C@@H](CO)O2)c(=O)n1,-2.4% (inactive),–
CCC1(c2ccccc2)C(=O)NCNC1=O,2.65% (inactive),–
CC(C)C(=O)Nc1ccc([N+](=O)[O-])c(C(F)(F)F)c1,-16.3% (inactive),–
COc1ccc2c(c1)c(CC(=O)O)c(C)n2C(=O)c1ccc(Cl)cc1,-9.12% (inactive),–
Cc1cn([C@H]2C[C@H](N=[N+]=[N-])[C@@H](CO)O2)c(=O)[nH]c1=O,-7.43% (inactive),–
O=c1[nH]cc(F)c(=O)[nH]1,-29.3% (inactive),–
Cn1c(=O)c2[nH]cnc2n(C)c1=O,-3.69% (inactive),–
COc1ccc2[nH]cc(CCNC(C)=O)c2c1,1.96% (inactive),–
NCCS(=O)(=O)O,-6.03% (inactive),–
